Reference: PubChem BioAssay AID1159580 (chemical genetic matrix, 2015)
Screen size: about 5,500 compounds; about 2,000 (36%) were called active. Inconclusive results (about 18%) are left out. No stated cut-off is given here; in the data, active means normalized growth mostly below about 0.91 (no sharp cut-off); inconclusive means no clear call, values can overlap the other calls; inactive means mostly above about 0.92. Some of the results follow.

Assay: chemical genetic growth profiling, strain panel (AID 1159580);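 further: tested at 20 µM; growth read once vehicle control cultures reached saturation at 30 °C; 1 = growth at the plate median or of vehicle wells; lower values mean less growth of the strain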
Conditions: growth OD

Measured: normalized growth

COC(=O)c1c(C)cc(OC)cc1O
inactive: S. cerevisiae deletion strains, locus YJR075W, strain HOC1, active compounds read low 0.974 | S. cerevisiae deletion strains, locus YKL009W, strain mrt4, active compounds read low 0.964 | S. cerevisiae deletion strains, locus YKL068W, active compounds read low 0.995 | S. cerevisiae deletion strains, locus YKL085W, strain MDH1 (second series), active compounds read low 0.978 | S. cerevisiae deletion strains, locus YKL085W, strain MDH1, active compounds read low 0.978 | S. cerevisiae deletion strains, locus YKL160W, strain elf1, active compounds read low 0.971 | S. cerevisiae deletion strains, locus YKL190W, strain CNB1, active compounds read low 0.991 | S. cerevisiae deletion strains, locus YKR001C, strain vps1, active compounds read low 0.959 | S. cerevisiae deletion strains, locus YKR026C, strain gcn3, active compounds read low 0.972 | S. cerevisiae deletion strains, locus YKR091W, strain srl3, active compounds read low 0.974 | S. cerevisiae deletion strains, locus YLL001W, strain dnm1, active compounds read low 0.973 | S. cerevisiae deletion strains, locus YLL026W, active compounds read low 0.981 | S. cerevisiae deletion strains, locus YLL041C, strain sdh2, active compounds read low 1 | S. cerevisiae deletion strains, locus YLR027C, strain aat2, active compounds read low 0.967 | S. cerevisiae deletion strains, locus YLR039C, strain RIC1, active compounds read low 0.995 | S. cerevisiae deletion strains, locus YLR058C, strain SHM2, active compounds read low 0.998 | S. cerevisiae deletion strains, locus YLR102C, strain apc9, active compounds read low 0.981 | S. cerevisiae deletion strains, locus YLR113W, strain HOG1, active compounds read low 1.02 | S. cerevisiae deletion strains, locus YLR221C, strain rsa3, active compounds read low 0.959 | S. cerevisiae deletion strains, locus YLR258W, strain gsy2, active compounds read low 0.974 | S. cerevisiae deletion strains, locus YLR262C, strain YPT6 (second series), active compounds read low 1.02 | S. cerevisiae deletion strains, locus YLR262C, strain YPT6, active compounds read low 1.01 | S. cerevisiae deletion strains, locus YLR268W, strain sec22, active compounds read low 0.989 | S. cerevisiae deletion strains, locus YLR320W, strain mms22, active compounds read low 0.947 | S. cerevisiae deletion strains, locus YLR330W, strain CHS5, active compounds read low 0.993 | S. cerevisiae deletion strains, locus YLR342W, strain FKS1 (second series), active compounds read low 1 | S. cerevisiae deletion strains, locus YLR342W, strain FKS1, active compounds read low 0.989 | S. cerevisiae deletion strains, locus YLR357W, strain rsc2, active compounds read low 0.983 | S. cerevisiae deletion strains, locus YLR370C, strain arc18, active compounds read low 0.986 | S. cerevisiae deletion strains, locus YLR371W, strain rom2, active compounds read low 0.989 | S. cerevisiae deletion strains, locus YLR384C, strain iki3, active compounds read low 0.976 | S. cerevisiae deletion strains, locus YLR418C, strain cdc73, active compounds read low 0.941 | S. cerevisiae deletion strains, locus YML016C, strain PPZ1, active compounds read low 0.982 | S. cerevisiae deletion strains, locus YML032C, strain rad52, active compounds read low 0.976 | S. cerevisiae deletion strains, locus YML120C, strain ndi1, active compounds read low 0.988 | S. cerevisiae deletion strains, locus YML124C, strain tub3, active compounds read low 0.984 | S. cerevisiae deletion strains, locus YMR058W, strain fet3, active compounds read low 0.978 | S. cerevisiae deletion strains, locus YMR078C, strain ctf18, active compounds read low 0.981 | S. cerevisiae deletion strains, locus YMR125W, strain sto1, active compounds read low 0.993 | S. cerevisiae deletion strains, locus YMR129W, active compounds read low 0.993 | S. cerevisiae deletion strains, locus YMR205C, strain PFK2, active compounds read low 0.95 | S. cerevisiae deletion strains, locus YMR223W, strain ubp8, active compounds read low 0.971 | S. cerevisiae deletion strains, locus YMR231W, strain pep5, active compounds read low 1 | S. cerevisiae deletion strains, locus YMR263W, strain SAP30, active compounds read low 0.982 | S. cerevisiae deletion strains, locus YMR307W, strain GAS1, active compounds read low 1.03 | S. cerevisiae deletion strains, locus YNL067W, strain RPL9B, active compounds read low 0.994 | S. cerevisiae deletion strains, locus YNL071W, strain lat1, active compounds read low 0.98 | S. cerevisiae deletion strains, locus YNL128W, strain TEP1, active compounds read low 1.01 | S. cerevisiae deletion strains, locus YNL153C, strain GIM3, active compounds read low 0.988 | S. cerevisiae deletion strains, locus YNL183C, strain NPR1, active compounds read low 0.979 | S. cerevisiae deletion strains, locus YNL209W, strain ssb2, active compounds read low 0.999 | S. cerevisiae deletion strains, locus YNL233W, strain BNI4, active compounds read low 0.992 | S. cerevisiae deletion strains, locus YNL248C, strain rpa49, active compounds read low 0.982 | S. cerevisiae deletion strains, locus YNL250W, strain rad50, active compounds read low 0.979 | S. cerevisiae deletion strains, locus YNL271C, strain bni1, active compounds read low 0.978 | S. cerevisiae deletion strains, locus YNL298W, strain CLA4, active compounds read low 0.996 | S. cerevisiae deletion strains, locus YNL307C, strain MCK1, active compounds read low 0.914 | S. cerevisiae deletion strains, locus YNL322C, strain KRE1 (second series), active compounds read low 0.953 | S. cerevisiae deletion strains, locus YNL322C, strain KRE1, active compounds read low 0.997 | S. cerevisiae deletion strains, locus YNR049C, strain mso1, active compounds read low 0.998 | S. cerevisiae deletion strains, locus YNR052C, strain pop2, active compounds read low 1 | S. cerevisiae deletion strains, locus YOL006C, strain TOP1, active compounds read low 0.848 | S. cerevisiae deletion strains, locus YOL012C, strain htz1 0.923 | S. cerevisiae deletion strains, locus YOL147C, strain pex11, active compounds read low 0.978 | S. cerevisiae deletion strains, locus YOR001W, strain rrp6, active compounds read low 0.985 | S. cerevisiae deletion strains, locus YOR061W, strain CKA2, active compounds read low 1.01 | S. cerevisiae deletion strains, locus YOR069W, strain VPS5, active compounds read low 0.995 | S. cerevisiae deletion strains, locus YOR070C, strain gyp1, active compounds read low 0.971 | S. cerevisiae deletion strains, locus YOR080W, strain dia2, active compounds read low 0.982 | S. cerevisiae deletion strains, locus YOR083W, strain WHI5, active compounds read low 0.96 | S. cerevisiae deletion strains, locus YOR106W, strain vam3, active compounds read low 0.978 | S. cerevisiae deletion strains, locus YOR136W, strain idh2, active compounds read low 0.995 | S. cerevisiae deletion strains, locus YOR144C, strain elg1, active compounds read low 0.99 | S. cerevisiae deletion strains, locus YOR184W, strain ser1, active compounds read low 0.922 | S. cerevisiae deletion strains, locus YOR231W, strain MKK1, active compounds read low 1.03 | S. cerevisiae deletion strains, locus YOR265W, strain rbl2, active compounds read low 0.965 | S. cerevisiae deletion strains, locus YOR270C, strain vph1, active compounds read low 0.891 | S. cerevisiae deletion strains, locus YOR290C, strain snf2, active compounds read low 0.977 | S. cerevisiae deletion strains, locus YOR316C, strain cot1, active compounds read low 0.988 | S. cerevisiae deletion strains, locus YPL051W, strain arl3, active compounds read low 0.954 | S. cerevisiae deletion strains, locus YPL055C, strain LGE1, active compounds read low 1 | S. cerevisiae deletion strains, locus YPL078C, strain atp4, active compounds read low 0.917 | S. cerevisiae deletion strains, locus YPL106C, strain sse1, active compounds read low 0.929 | S. cerevisiae deletion strains, locus YPL240C, strain hsp82, active compounds read low 0.974 | S. cerevisiae deletion strains, locus YPL241C, strain CIN2, active compounds read low 0.994 | S. cerevisiae deletion strains, locus YPL256C, strain CLN2, active compounds read low 1.03 | S. cerevisiae deletion strains, locus YPR119W, strain clb2, active compounds read low 0.972 | S. cerevisiae deletion strains, locus YPR141C, strain kar3, active compounds read low 0.98 | S. cerevisiae deletion strains, locus YPR163C, strain tif3, active compounds read low 1 | S. cerevisiae deletion strains, locus YPR167C, strain met16, active compounds read low 0.982 | S. cerevisiae deletion strains, strain wtn01, active compounds read low 0.964 | S. cerevisiae strains, strain wild type, active compounds read low 1
